Hits are enriched below; roughly 7.3% of the tested compounds scored in any of these assays.
IP6K1 inh – Primary qHTS assay for small molecule inhibitors of Inositol hexaphosphate kinase 1 (IP6K1) | Inositol hexakisphosphate kinase 1 (Homo sapiens), Q92551 | IP6K1 kinase, ADP-Glo luminescence, 2 h; active compounds read low | activity change, % (series mostly up to about 58 µM) | 140,000 compounds, 0.81% hits; in the data active = activity change below about -25%
Target sequence (Q92551 whole entry, looked up): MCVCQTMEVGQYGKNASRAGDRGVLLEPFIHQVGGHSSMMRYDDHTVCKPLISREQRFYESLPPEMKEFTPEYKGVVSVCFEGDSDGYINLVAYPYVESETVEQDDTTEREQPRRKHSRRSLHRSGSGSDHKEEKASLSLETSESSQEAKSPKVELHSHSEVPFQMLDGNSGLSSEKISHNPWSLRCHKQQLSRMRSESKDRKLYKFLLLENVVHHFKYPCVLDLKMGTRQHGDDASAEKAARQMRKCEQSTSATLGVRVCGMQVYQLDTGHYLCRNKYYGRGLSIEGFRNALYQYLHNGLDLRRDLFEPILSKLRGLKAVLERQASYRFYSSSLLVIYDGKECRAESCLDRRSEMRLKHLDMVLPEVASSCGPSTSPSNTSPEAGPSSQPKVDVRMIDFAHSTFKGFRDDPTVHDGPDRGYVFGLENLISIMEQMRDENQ
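ADP-Glo luminescence measures ADP made by human IP6K1 during a 2 h RT reaction with ATP/IP6 (mix at 1.3 mM/130 uM); top library doses 57.5 and 19.1 uM final.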
HEK293 tox – Cytotoxic Profiling in HEK 293 Cell Line of Diverse Libraries Using Quantitative High-Throughput Screening. HEK 293 viability, ATP luminescence (CellTiter-Glo), 48-72 h. 94,000 compounds, 6.6% hits. Potency, µM (highest dose often 115 µM), for the others: top-dose activity change, negative = cytotoxicity, hits mostly inhibitors; note: potency is the fitted concentration of half-maximal effect; nearly all actives have a fitted effect of over 60% in size
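ATP-coupled CellTiter-Glo luminescence served as viability read-out, recorded 10 min after reagent addition at room temperature. HEK 293 cells, 250 cells/well, had been incubated with pintool-transferred compound for 48 or 72 hr at 37 degree Celsius.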
SNCA viab count – GF-AFC viability counterscreen for inhibitors of alpha-synuclein gene (SNCA) expression. AID 1671193, 2021. HEK-293-SNCA-luc viability, GF-AFC fluorescence, 24 h. 150,000 compounds, 0.12% hits. Potency, µM (titrated, usually from 57.1 µM), for inactives: at the highest dose activity change, negative = cytotoxicity, actives largely listed as cytotoxic;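 note: potency is the fitted concentration of half-maximal effect; 0% = DMSO-treated cells and -100% = medium-only wells without cells; nearly all actives have a fitted effect of over 30% in size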
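HEK-293-SNCA-luc cells (1500/well) plated 24 h, then exposed 24 h to a dilution series; GF-AFC added 30 min at 37C, fluorescence 405/540 nm; normalised to medium-only and DMSO wells, Hill fit.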
Luciferase inh – Firefly luciferase inhibition profiling of diverse chemical library using quantitative high-throughput screening; purified P. pyralis luciferase, luminescence, biochemical; Potency, µM (doses to about 115 µM), actives largely listed as inhibitors; 76,000 compounds, 2.5% hits; Luciferin 4-monooxygenase (Photinus pyralis), P08659; note: potency is the fitted concentration of half-maximal effect; nearly all actives have a fitted effect of over 65% in size
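Purified P. pyralis luciferase (10nM final) in 50mM Tris acetate pH 7.5, 10mM Mg acetate, 0.01% Tween-20, 0.05% BSA with 10uM D-luciferin and 10uM ATP. Compounds titrated qHTS. Luminescence imaged on CCD.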
NIH3T3 tox – Cytotoxic Profiling in NIH 3T3 Cell Line of Diverse Libraries Using Quantitative High-Throughput Screening. Potency, µM (top dose mostly 96.7 µM), for inactives: top-dose activity change, negative = cytotoxicity, hits mostly inhibitors. 94,000 compounds, 4.3% hits. NIH 3T3 viability, CellTiter-Glo ATP luminescence, 48-72 h; note: potency is the fitted concentration of half-maximal effect; nearly all actives have a fitted effect of over 55% in size
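ATP-dependent luminescence (CellTiter-Glo) served as the viability signal for NIH 3T3 cells treated with compound for 48 or 72 hr at 37 °C.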
SNCA expr inh – Primary qHTS assay for inhibitors of alpha-synuclein gene (SNCA) expression; HEK-293 SNCA-luciferase knock-in, luminescence, 24 h; Potency, µM (top dose mostly 57.2 µM), for inactives: top-dose activity change, negative = inhibition, usual class: inhibitors; 140,000 compounds, 0.17% hits; AID 1671194, 2021;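 note: potency is the fitted concentration of half-maximal effect; plate controls were DMSO cells for no effect and cell-free wells for full effect; nearly all actives have a fitted effect of over 45% in size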
IP6K1 conf – Confirmatory qHTS assay for small molecule inhibitors of Inositol hexaphosphate kinase 1 (IP6K1); shares compounds with IP6K1 inh; recombinant IP6K1 kinase, ADP-Glo luminescence, 2 h; Potency, µM (top dose mostly 49 µM), inactives show top-dose activity change, negative = inhibition, usual class: inhibitors; 1,200 compounds, 13% hits; AID 1645852, 2021; note: potency is the fitted concentration of half-maximal effect; nearly all actives have a fitted effect of over 65% in size
* = called active by the depositor; i = inactive; ? = inconclusive; . = no result given; ! = not active in a repeat; [ ] = dose if it differs, or a comment. Unless noted, calls come from the whole dose curve; as a rule, active = well fitted curve in the direction sought with a large enough effect; inconclusive = small, poorly fitted or top-dose-only effect, or another doubt; inactive = no such curve, though single readings can be large; an effect the other way counts as inactive or inconclusive. Unless noted, % is set by controls: 0 for no effect and ±100 for the full control effect.

SMILES	IP6K1 inh	HEK293 tox	SNCA viab count	Luciferase inh	NIH3T3 tox	SNCA expr inh	IP6K1 conf
Cc1ccc(-c2cc(C(F)(F)F)c(C#N)c(SCC(=O)O)n2)cc1	-35*	.	-4%	.	.	8%	3%
CCC(=O)N1CCc2cc(Br)cc(S(=O)(=O)CCC(=O)N3CCN(c4ccccc4OC)CC3)c21	-27*	.	1%	.	.	3%	-6%
CC(C)NC(=O)c1cc(-c2ccc(Cl)cc2Cl)nc2c1cnn2C	-4	-30%	0%	.	?	-11%	.
O=C(CCC1CCN(Cc2cc3ccccc3o2)CC1)NC1CCN(Cc2ccccc2)C1 (centres undefined)	9	?	0%	i	?	10%	.
CC(=O)Nc1ccc(C(=O)N2CCC3(CC2)N=C(c2ccc(Cl)cc2)NO3)cc1	-1	?	4%	i	-19%	-15%	.
Cc1cc(CC(=O)N2CC[C@@H](NC(=O)c3ccccn3)[C@H](O)C2)on1	20	-2%	-5%	i	i	2%	.
CCCSCCCNC(=O)C1CCN(c2nc3ccccc3nc2C(F)(F)F)CC1	-29*	.	-1%	.	.	1%	-9%
Cc1cc(CS(=O)(=O)c2ccccc2)cc(OCc2ccc(CN3CCC[C@@H]3CO)cc2)c1	-41*	.	-25%	.	.	.	9%
O=C(NCCc1ccccn1)c1ccnc(-c2nnc3ccc(Nc4ccccc4)nn23)c1	-37*	-26%[172 µM]	-5%[87.6 µM]	?	?	-11%[87.6 µM]	?
CCc1ccc2oc(-c3ccc(NC(=O)c4cc(OC)c(OC)c(OC)c4)cc3)nc2c1	20	.	-14%	.	.	-7%	.
O=C(O)CCn1ncc2cc(OC3CCN(C(=O)Oc4ccccc4)CC3)ccc21	-5	-19%[172 µM]	-2%[87.6 µM]	i	?	2%[87.6 µM]	.
COc1ccc(NC(=O)O[C@@H]2CO[C@H]3[C@@H]2OC[C@@H]3NS(=O)(=O)c2ccccc2C#N)cc1	-1	1%	4%	i	-18%	17%	.
CCN(Cc1ccncc1)C(=O)CCC1CCN(S(=O)(=O)c2ccccc2)CC1	20	?	2%	i	?	-7%	.
CCN1Cc2cc(F)ccc2N(CC(O)COc2ccc(OC)cc2)CCC1=O (centres undefined)	8	?	.	.	?	.	.
O=C(NCc1cccs1)C1CCN(c2nc3ncccc3o2)CC1	-1	-19%[172 µM]	7%[87.6 µM]	i	-23%[138 µM]	12%[87.6 µM]	.
OCc1c[nH]c2ccccc12	-28*	.	-13%	.	.	-30%	-13%[92.2 µM]
CCc1ccc(NC(=O)CN(c2ccc(OC)cc2)S(=O)(=O)c2c(C)[nH]c(=O)[nH]c2=O)cc1	-31*	.	14%	.	.	-17%	-3%
CCCS(=O)(=O)N1CCCN(CC)C2(CCOCC2)C1	11	i	7%	.	-3%	22%	.
Cc1nnc2ccc(N3CCC(NC(=O)Nc4ccccc4F)C3)nn12 (centres undefined)	7	?	.	.	?	.	.
Cc1ccc(C(=O)N2CCC(N3CCCNC3=O)CC2)cc1	1	1%[172 µM]	3%[87.6 µM]	i	-1%[138 µM]	-2%[87.6 µM]	.
O=C1CC(c2ccccc2)Sc2nc(-c3ccc(F)cc3)nn21 (centres undefined)	-27*	.	10%	.	.	-2%	2%
Cc1ccc(NC(=O)N2CC(C(=O)N(C)C)C3(CCOCC3)C2)cc1 (centres undefined)	27	i	?	i	i	12%	.
COc1cccc(C(=O)N2CCCC(Cc3noc(-c4ccncc4)n3)C2)c1 (centres undefined)	10	?	-11%	i	-2%	-18%	.
COC(=O)c1c(SC)nc2ccccc2c1OCc1ccccc1Cl	-26*	.	-1%	.	.	-13%	-7%
COc1cc(Nc2ncc3c(n2)-c2ccc(Cl)cc2C(c2c(F)cccc2OC)=NC3)ccc1C(=O)O	-37*!	.	-14%	.	.	-10%	?
SMILES	IP6K1 inh	HEK293 tox	SNCA viab count	Luciferase inh	NIH3T3 tox	SNCA expr inh	IP6K1 conf
COc1ccc(CN2C[C@H]3CN(Cc4cnn(C)c4)CCN3C2=O)cc1	-30*	-10%[172 µM]	9%[87.6 µM]	i	-6%[138 µM]	-6%[87.6 µM]	?
COc1cccc2c1cc1c(=O)n(CC(=O)N3CCN(c4cccc(C)c4C)CC3)nc(C)n12	-26*	.	7%	.	.	0%	10%
CC1=C(C(=O)OC(C)C)C(c2cccc([N+](=O)[O-])c2)C(C(=O)OC2CN(C(c3ccccc3)c3ccccc3)C2)=C(N)N1 (centres undefined)	1	.	-10%[23.9 µM]	.	.	-41%[25.6 µM]	0%
CC(C)NC[C@H]1Cn2c(-c3ccc(Cl)cc3)cnc2CO1	1	?	12%[87.6 µM]	i	?	12%[87.6 µM]	.
CCC(=O)N1CCc2cc(Br)cc(S(=O)(=O)N(CC)Cc3ccccc3)c21	-27*	.	1%	.	.	-5%	38%
FC(F)(F)Oc1ccc(CN2CCOC[C@H](Oc3cccnc3)C2)cc1	-11	?	-2%[87.6 µM]	i	?	4%[87.6 µM]	.
CCOc1nccn2c(-c3ccc(CNc4ccc(OC)nc4)cc3)cnc12	-36*	?	-8%[87.6 µM]	22µM*	?	-29%[87.6 µM]	?
COc1ccc(NC(=O)c2cc(-c3ccc[nH]3)n[nH]2)cc1F	13	5%	-2%	16µM*	2%	1%	?
CCCCN(CC)C(=O)C1CCC(CNS(=O)(=O)c2cccc3nsnc23)CC1 (centres undefined)	-30*	.	-8%	.	.	-25%	-4%
COc1ccccc1-c1ccc2ncc(Nc3cc(F)cc(N4CCOCC4)c3)n2n1	-7	?	-16%[87.6 µM]	?	?	-44%[87.6 µM]	.
CCOc1cc(CNc2ccc(O)cc2)cc(Br)c1OCc1ccccc1	-43*	.	-11%	.	.	-6%	?
COc1ccc(NC(=O)O[C@@H]2CO[C@H]3[C@@H]2OC[C@@H]3Nc2nccc(-c3cccc(F)c3)n2)cc1	4	-28%	0%	i	?	1%	.
COCCCNc1nc(NCc2ccc(C)cc2)c2cnn(C)c2n1	-36*	.	-11%	.	.	-3%	-8%
